Screens deposited in PubChem BioAssay by National Center for Advancing Translational Sciences (NCATS).
The sample as a whole holds a higher share of hits than the screen did.
Sm TGR inh: qHTS Assay for the Inhibitors of Schistosoma Mansoni Peroxiredoxins; purified TGR, DTNB reduction, TNB absorbance 405 nm; Potency, µM (top dose mostly 114 µM), without a hit: top-dose activity change, negative = inhibition, actives largely listed as inhibitors; Schistosoma mansoni thioredoxin glutathione reductase (TGR), Q962Y6; 3% of 360,000 active; further: potency means the concentration at half of the fitted maximal effect; on the % scale 0 is the no-effect control and ±100 the full control effect; nearly all actives have a fitted effect of over 60% in size
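First, TGR (20 nM dispensed) and NADPH were mixed with compound. Second, a 15 min room-temperature incubation followed. Third, further NADPH and then DTNB were added to start the reaction. Finally, TNB absorbance was monitored kinetically.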
TbPYK inhibitor: qHTS of Trypanosoma Brucei Inhibitors. pyruvate kinase (Trypanosoma brucei), Q57TT1. TbPYK enzyme, Kinase-Glo Plus ATP luminescence, 45 min. Potency, µM (series often up to 76.8 µM), inactives show at the highest dose activity, negative = inhibition, usual class: inhibitors. 0.12% of 410,000 active. AID 624173, 2012; further: potency means the concentration at half of the fitted maximal effect; on the % scale 0 is the no-effect control and ±100 the full control effect; nearly all actives have a fitted effect of over 50% in size
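Assay buffer: 50 mM TEA pH 7.2, 100 mM KCl, 10 mM MgCl2, 0.05% BSA, 0.01% Tween-20. Pyruvate kinase from T. brucei plus substrate met compound, then ADP (130 uM final). Luminescence was read post 45 min RT.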
LmPK inhibitor: qHTS Assay for Inhibitors of Leishmania Mexicana Pyruvate Kinase (LmPK). Potency, µM (titrated, usually from 57.5 µM), for the others: top-dose activity change, negative = inhibition, most hits filed as inhibitors. Q27686. 0.37% of 290,000 active. AID 1721, 2009. purified LmPK, Kinase-Glo ATP luminescence, 1 h; further: potency means the concentration at half of the fitted maximal effect; on the % scale 0 is the no-effect control and ±100 the full control effect
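ATP generated from ADP (0.1 mM) and PEP (0.5 mM) by 0.1 nM LmPK over 1 h at room temperature (pH 7.2 imidazole buffer) was detected by coupled luciferase luminescence. Values were normalized to uninhibited and no-enzyme wells.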
CHX counter: Cycloheximide Counterscreen for Small Molecule Inhibitors of Shiga Toxin | cell reporter, cycloheximide protein synthesis inhibition counterscreen | max response, % | 12% of 300,000 active | AID 2314, 2010; in the data active means max response mostly above about 13%, no sharp cut-off; inactive means mostly below about 14%; further: read at 38.3 µM for the half of the compounds with a filed dose; 0% is about no effect
Shiga toxin inh: A qHTS for Small Molecule Inhibitors of Shiga Toxin; Vero cells, Shiga toxin protein synthesis inhibition reporter; inhibition, % at 38.7 µM; 9.2% of 290,000 active; in the data active means inhibition mostly above about 28%, no sharp cut-off; inactive means mostly below about 43%; further: 0% is about no effect
Giardia FBPA inh-1: qHTS Assay for Inhibitors of Fructose-1,6-bisphosphate Aldolase from Giardia Lamblia. purified Giardia FBPA. Potency, µM (highest dose often 59.6 µM), for inactives: top-dose activity, negative = inhibition, hits mostly inhibitors. 0.71% of 290,000 active; further: potency means the concentration at half of the fitted maximal effect; on the % scale 0 is the no-effect control and ±100 the full control effect; nearly all actives have a fitted effect of over 55% in size
Target sequence (A8B2U2 whole entry, looked up): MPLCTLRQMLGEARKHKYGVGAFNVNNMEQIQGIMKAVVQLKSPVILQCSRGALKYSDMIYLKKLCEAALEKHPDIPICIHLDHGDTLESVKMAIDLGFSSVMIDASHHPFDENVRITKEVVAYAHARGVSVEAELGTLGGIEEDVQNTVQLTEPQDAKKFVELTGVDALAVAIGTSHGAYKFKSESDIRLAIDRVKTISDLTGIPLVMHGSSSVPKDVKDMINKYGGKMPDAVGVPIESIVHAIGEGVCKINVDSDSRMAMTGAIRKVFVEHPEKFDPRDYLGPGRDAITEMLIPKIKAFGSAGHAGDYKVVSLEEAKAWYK
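40 nM FBPA preincubated 10 min at RT with compound (up to 57.5 uM final), then substrate plus GAPDH/TPI/NAD/arsenate coupling and diaphorase/resazurin added. Fluorescence read after 20 min at RT, 525/598 nm.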
Giardia growth: qHTS Assay for Inhibitors of Fructose-1,6-bisphosphate Aldolase from Giardia Lamblia: Giardia lamblia growth inhibition. shares compounds with Giardia FBPA inh-1. Giardia lamblia trophozoite growth inhibition. Potency, µM (titrated, usually from 57.5 µM), for inactives: top-dose activity change, negative = inhibition, usual class: inhibitors. 5% of 1,500 active;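 further: potency means the concentration at half of the fitted maximal effect; trophozoites exposed to compound for 48 h at 37 °C; on the % scale 0 is the no-effect control and ±100 the full control effect; nearly all actives have a fitted effect of over 70% in size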
Mammal cell tox: qHTS Assay for Inhibitors of Fructose-1,6-bisphosphate Aldolase from Giardia Lamblia: Mammalian cellular toxicity; Potency, µM (series often up to 57.5 µM), for inactives: at the highest dose viability change, negative = toxicity, hits mostly inhibitors; 4% of 1,500 active; shares compounds with Giardia FBPA inh-1; mammalian cell viability counter-screen, qHTS;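 further: Chinese hamster ovary cells used as mammalian cytotoxicity surrogate; viability measured as cellular ATP by luminescence; potency means the concentration at half of the fitted maximal effect; compound exposure lasted 48 h before reading; on the % scale 0 is the no-effect control and ±100 the full control effect; nearly all actives have a fitted effect of over 60% in size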
Giardia FBPA inh-2: qHTS Assay for Inhibitors of Fructose-1,6-bisphosphate Aldolase from Giardia Lamblia: Primary screen confirmation | 5% of 1,500 active | Potency, µM (titrated, usually from 57.5 µM), for inactives: top-dose activity change, negative = inhibition, most hits filed as inhibitors | purified Giardia aldolase enzyme activity, qHTS | AID 2787, 2010 | shares compounds with Giardia FBPA inh-1; further: potency means the concentration at half of the fitted maximal effect; on the % scale 0 is the no-effect control and ±100 the full control effect; nearly all actives have a fitted effect of over 45% in size
Rabbit aldolase: qHTS Assay for Inhibitors of Fructose-1,6-bisphosphate Aldolase from Giardia Lamblia: Rabbit FBPA Selectivity; shares compounds with Giardia FBPA inh-1; Potency, µM (titrated, usually from 57.5 µM), inactives show at the highest dose activity, negative = inhibition, most hits filed as inhibitors; Rabbit muscle FBPA enzyme inhibition, selectivity counter-screen; 4% of 1,500 active; further: potency means the concentration at half of the fitted maximal effect; on the % scale 0 is the no-effect control and ±100 the full control effect; nearly all actives have a fitted effect of over 60% in size
Target sequence (P00883 whole entry, looked up): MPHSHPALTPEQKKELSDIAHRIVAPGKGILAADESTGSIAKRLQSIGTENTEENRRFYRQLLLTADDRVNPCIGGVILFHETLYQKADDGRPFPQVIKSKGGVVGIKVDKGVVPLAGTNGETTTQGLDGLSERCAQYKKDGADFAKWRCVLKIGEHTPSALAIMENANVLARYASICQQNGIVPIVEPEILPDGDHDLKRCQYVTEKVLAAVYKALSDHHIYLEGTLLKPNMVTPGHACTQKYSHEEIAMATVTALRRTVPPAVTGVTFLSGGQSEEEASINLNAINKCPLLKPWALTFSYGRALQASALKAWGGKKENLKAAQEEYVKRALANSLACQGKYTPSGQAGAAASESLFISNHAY
GAPDH counter: qHTS Assay for Inhibitors of Fructose-1,6-bisphosphate Aldolase from Giardia Lamblia: Coupling assay counterscreen confirmation | 6% of 1,500 active | AID 2795, 2010 | shares compounds with Giardia FBPA inh-1 | GAPDH coupling enzyme counterscreen, biochemical, qHTS | Potency, µM (series often up to 57.5 µM), without a hit: at the top dose activity change, negative = inhibition, actives largely listed as inhibitors; further: potency means the concentration at half of the fitted maximal effect; on the % scale 0 is the no-effect control and ±100 the full control effect; nearly all actives have a fitted effect of over 55% in size
The depositor's hits bear a star; ? = inconclusive; . = no result given; [ ] = another dose, or the depositor's remark. Unless noted, the call rests on the fitted dose curve; in most records, active means well fitted curve in the direction sought with a large enough effect; inconclusive means small, poorly fitted or top-dose-only effect, or another doubt; inactive means no such curve, though single readings can be large; an effect the other way counts as inactive or inconclusive.

SMILES	Sm TGR inh	TbPYK inhibitor	LmPK inhibitor	CHX counter	Shiga toxin inh	Giardia FBPA inh-1	Giardia growth	Mammal cell tox	Giardia FBPA inh-2	Rabbit aldolase	GAPDH counter
CCOC(=O)N1CCN(C2CC(=O)N(c3ccccc3)C2=O)CC1 (stereo not drawn)	0.0%	3.2%	-5.4%	-5.6	4.4	2.6%	.	.	.	.	.
CC(OC(=O)CC1CC2CCC1C2)C(=O)Nc1cccc(S(=O)(=O)N2CCOCC2)c1 (stereo not drawn)	14.6%	3.2%	.	.	.	.	.	.	.	.	.
COc1cccc(-c2cnc3c(NC(C)=O)cc(-c4ccc(C(=O)NC5CC5)cc4)cn23)c1	.	-9.7%	.	.	.	.	.	.	.	.	.
CCCSc1cc(NCCOC(C)=O)c([N+](=O)[O-])c2nonc12	-3.0%	-3.6%	1.1%	-0.9	-6.8	?	.	.	.	.	.
COc1cc2c(cc1OC)CN(C(=O)CN1CCN(S(=O)(=O)c3ccccc3Br)CC1)CC2	-23.9%	0.0%	1.2%	17.3*	68.6*	15.8µM*	3.0%	-4.8%	1.5%	-5.2%	9.1%
COc1cc(NC(=O)CCCOc2cc(=O)n(C)c3ccccc23)cc(OC)c1OC	-7.9%	-1.8%	.	.	.	.	.	.	.	.	.
COC(=O)CN1C(=O)CSc2ccc(S(=O)(=O)Nc3cccc(Cl)c3C)cc21	1.0%	-6.0%	.	.	.	.	.	.	.	.	.
CCOC(=O)N1CCN(Cc2ccc3ccccc3c2)CC1	-25.1%	17.5%	0.9%	-2.0	-5.8	25.1µM*	8.7%[10.4 µM]	9.5%	3.2%	7.9%	1.6%
COCCn1c(NC(=S)NC(=O)C2CC2)cc(=O)[nH]c1=O	-16.6%	-0.3%	-5.2%	-1.3	-6.7	7.06µM*	23.9%	4.1%	1.2%	-0.9%	14.0%
O=C(O)C1CCc2sc3[nH]c(=S)n(-c4ccccc4)c(=O)c3c21 (stereo not drawn)	-25.2%	?	-8.0%	-2.1	-6.4	19.9µM*	-5.9%[10.4 µM]	2.8%	-5.9%	5.4%	5.7%
Cc1cc(C)n2c(=S)[nH]nc2n1	-34.1%	10µM*	1.2%	-4.4	-3.2	2.23µM*	-5.4%[38.3 µM]	3.3%	-1.2%	?	-18.9%
Cc1ccccc1N=Cc1cccc(O)c1O	5.01µM*	6.4%	-25.3%	7.6	7.0	5.61µM*	20µM*	-10.5%	11.2µM*	31.6µM*	31.6µM*
N#Cc1ccc(CN2CC[C@@]3(CCCN(C(=O)c4cnccn4)C3)C2)cc1	.	-5.2%	.	.	.	2.8%	.	.	.	.	.
CCN(CC)CCN(Cc1cc2cc3c(cc2[nH]c1=O)OCCO3)C(=S)NCC1CCCO1 (stereo not drawn)	.	-3.8%	6.4%	8.8	12.2	7.92µM*	30.7%	-7.9%	6.7%	0.1%	-19.8%
O=[N+]([O-])c1ccccc1S(=O)(=O)N1CCN(Cc2ccsc2)CC1	-5.1%	-8.6%	-0.7%	4.3	41.5	19.9µM*	-17.3%	-0.3%	-3.7%	-1.0%	3.1%
CCC(Sc1nc2ccccc2c2nc(CCn3c(C)nc4ccccc43)nn12)C(=O)Nc1ccc(F)cc1 (stereo not drawn)	-1.4%	1.5%	.	.	.	.	.	.	.	.	.
CC(=O)Nc1cccc(NC(=O)c2ccc(C(=O)Nc3cccc(NC(C)=O)c3)nc2)c1	.	-4.1%	2.7%	10.0	1.8	-9.1%	.	.	.	.	.
CC(C)OC(=O)CC1C(=O)NCCN1C(=S)NC(=O)c1cccs1 (stereo not drawn)	-30.2%	?	-4.2%	-2.2	-4.6	5.61µM*	4.2%[38.3 µM]	-1.8%	-2.0%	3.7%	-2.1%
O=C(COC(=O)c1cccc(F)c1)Nc1ccc2c(c1)OCCO2	2.7%	-0.6%	.	.	.	.	.	.	.	.	.
CC1CCN(S(=O)(=O)c2ccc3c(ccn3CCC(=O)NCc3ccccc3F)c2)CC1	9.4%	-0.7%	.	.	.	.	.	.	.	.	.
Cc1ccccc1C(=O)c1cccn1CC(=O)NCCCN1CCc2ccccc2C1	-19.9%	-15.8%	1.7%[11.5 µM]	10.3	14.2	15.8µM*	?	-11.7%	8.7%	10.0%	5.9%
CC[C@H](C)[C@H](NC(=O)[C@H](CO)NC(=O)[C@H](CC(N)=O)NC(=O)[C@H](CC(C)C)NC(=O)[C@H](Cc1ccc(O)cc1)NC(=O)[C@H](CCCCN)NC(=O)[C@H](CCCCN)NC(=O)[C@@H](NC(=O)[C@H](C)NC(=O)[C@H](CCSC)NC(=O)[C@H](CCC(N)=O)NC(=O)[C@H](CCCCN)NC(=O)[C@H](CCCNC(=N)N)NC(=O)[C@H](CC(C)C)NC(=O)[C@H](CCCNC(=N)N)NC(=O)[C@@H](NC(=O)[C@H](Cc1ccc(O)cc1)NC(=O)[C@H](CC(N)=O)NC(=O)[C@H](CC(=O)O)NC(=O)[C@@H](NC(=O)[C@H](Cc1ccccc1)NC(=O)[C@@H](NC(=O)[C@H](C)NC(=O)[C@H](CC(=O)O)NC(=O)[C@H](CO)NC(=O)[C@@H](N)Cc1cnc[nH]1)C(C)C)[C@@H](C)O)[C@@H](C)O)C(C)C)C(=O)N[C@@H](CC(C)C)C(=O)N[C@@H](CC(N)=O)C(N)=O	.	.	.	-4.5	-1.0	6.2%	.	.	.	.	.
CC(C)NC(=O)NC(=O)CN1c2cccc3cccc(c23)S1(=O)=O	-28.3%	-0.3%	8.8%	-1.8	-6.3	-17.0%	.	.	.	.	.
O=C(NC(C(=O)N/N=C/c1cccc2ccccc12)c1n[nH]c(=O)c2ccccc12)c1ccccc1 (stereo not drawn)	-2.1%	-12.5%	3.5%	3.4	11.2	-5.3%	.	.	.	.	.
O=C(O)CC(Sc1n[nH]c(=S)s1)C(=O)O (stereo not drawn)	-20.6%	?	1.5%	-1.8	-4.1	4.46µM*	15.2%[38.3 µM]	?	?	?	?
C=CCN1c2ccccc2[C@]23C[C@@H](C(=O)OC)N(C(=O)COCc4ccccc4)C2=NC(C(=O)OC)=C(C(=O)OC)[C@H]13	.	.	0.0%[11.5 µM]	.	.	6.0%[12.9 µM]	.	.	.	.	.
O=C(COC(=O)CCSc1ccc(Cl)cc1)NCc1ccccc1	3.2%	-4.0%	-0.7%	-3.9	6.5	-2.2%	.	.	.	.	.
Cc1[nH]n(-c2ccccc2)c(=O)c1/C=N/Nc1nncc(-c2ccccc2)n1	-15.5%	0.5%	-17.8%	-1.1	1.7	7.92µM*	?	20µM*	-16.5%	-3.2%	-7.8%
CCCOc1ccc(C2C(=O)N(C3CCCCCC3)CC(=O)N2CCC)cc1OC (stereo not drawn)	1.4%	4.2%	.	.	.	.	.	.	.	.	.
CC1=C(C(=O)Nc2ccc(C)cc2C)C(CC(C)C)n2nc(SCc3ccccc3C)nc2N1 (stereo not drawn)	-2.7%	3.9%	.	.	.	.	.	.	.	.	.
